# POLH inh: inhibitors of human DNA polymerase eta | recombinant Pol eta, fluorescent DNA replication assay | Potency, µM (titrated, usually from 114 µM), for inactives: at the top dose activity change, negative = inhibition, actives largely listed as inhibitors | hit rate 1.2% among 390,000; also: % is scaled to controls: 0 for no effect and ±100 for the full control effect
#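 Fluorescent replication assay: 50 nM final substrate added after a 15 min room-temperature compound preincubation with 10 nM enzyme. Signal taken at 0 min and again at 10 min.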
# Pol iota inh: blocks human DNA polymerase iota activity; Pol iota fluorescent replication assay, 10 min; Potency, µM (highest dose often 115 µM), for the others: top-dose activity, negative = inhibition, most hits filed as inhibitors; hit rate 1% among 390,000; AID 588590
#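 Fluorescent replication assay read twice, at 0 min and 10 min after adding 50 nM (final) substrate. Enzyme (10 nM) and compounds were first incubated 15 min at room temperature; enzyme-free buffer wells were negative controls.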
# KAT2A inh: inhibitors of human GCN5L2 histone acetyltransferase; Q92830; GCN5L2 HAT assay, ThioGlo1 CoA-SH fluorescence; Potency, µM (highest dose often 58.9 µM), without a hit: at the top dose activity change, negative = inhibition, most hits filed as inhibitors; hit rate 0.21% among 390,000; AID 504327; also: % is scaled to controls: 0 for no effect and ±100 for the full control effect
# Target sequence (Q92830 whole entry, looked up): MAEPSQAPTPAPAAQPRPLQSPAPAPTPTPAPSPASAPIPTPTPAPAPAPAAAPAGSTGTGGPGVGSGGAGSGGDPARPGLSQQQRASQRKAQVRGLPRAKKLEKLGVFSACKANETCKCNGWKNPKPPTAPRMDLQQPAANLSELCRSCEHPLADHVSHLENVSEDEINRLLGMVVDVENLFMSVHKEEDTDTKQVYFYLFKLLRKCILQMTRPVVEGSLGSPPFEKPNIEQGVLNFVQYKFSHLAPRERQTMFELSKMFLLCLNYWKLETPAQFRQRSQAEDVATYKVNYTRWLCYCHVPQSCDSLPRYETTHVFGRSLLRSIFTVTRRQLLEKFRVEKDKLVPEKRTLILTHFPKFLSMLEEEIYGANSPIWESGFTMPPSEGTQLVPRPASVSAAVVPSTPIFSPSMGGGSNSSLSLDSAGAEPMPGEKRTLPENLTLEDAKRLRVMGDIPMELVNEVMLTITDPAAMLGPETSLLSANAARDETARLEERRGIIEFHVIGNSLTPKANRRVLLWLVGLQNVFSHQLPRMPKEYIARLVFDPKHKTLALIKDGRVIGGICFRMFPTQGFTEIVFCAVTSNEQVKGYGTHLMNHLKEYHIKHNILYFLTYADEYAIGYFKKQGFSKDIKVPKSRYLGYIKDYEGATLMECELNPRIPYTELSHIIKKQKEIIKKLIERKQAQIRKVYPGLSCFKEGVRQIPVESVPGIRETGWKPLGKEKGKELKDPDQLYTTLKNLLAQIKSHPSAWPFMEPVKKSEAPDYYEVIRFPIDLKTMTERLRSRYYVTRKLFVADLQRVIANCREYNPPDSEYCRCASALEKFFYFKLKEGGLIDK
#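 Preincubate 20nM GCN5L2 with compound 15 min, RT → add 50uM ThioGlo1 + 75uM H3(1-25) + 70uM acetyl-CoA → read fluorescence 0 and 20 min. Primary qHTS; fluorescent artifacts likely.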
# Pol kappa inh: inhibitors of human DNA polymerase kappa | AID 588579 | Q9UBT6 | hit rate 0.53% among 400,000 | Potency, µM (highest dose often 107 µM), for the others: at the top dose activity, negative = inhibition, most hits filed as inhibitors | purified Pol kappa, fluorescent DNA synthesis assay, 10 min; also: % is scaled to controls: 0 for no effect and ±100 for the full control effect
#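 Inhibition of 10 nM Pol kappa is measured by a fluorescent read-out at 0 and 10 min following addition of 50 nM substrate (final), with a 15-min room-temperature compound preincubation.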
# Pol beta inh: blocks human DNA polymerase beta activity; P06746; Pol beta primer extension/strand displacement, fluorescence kinetic; Potency, µM (series often up to 114 µM), without a hit: at the highest dose activity change, negative = inhibition, actives largely listed as inhibitors; hit rate 1.3% among 340,000; also: % is scaled to controls: 0 for no effect and ±100 for the full control effect
#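 Pol beta (10 nM) and compounds were preincubated 15 min at room temperature, then 50 nM substrate (final) started primer extension/strand displacement. Reads were taken at 0 and 10 min; concentration-response data were fitted to a four-parameter Hill equation.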
# GLS inh: inhibitors of human glutaminase (GLS) | GLS enzymatic activity, qHTS titration | Potency, µM (titrated, usually from 45.5 µM), for the others: top-dose activity change, negative = inhibition, most hits filed as inhibitors | hit rate 0.21% among 410,000 | AID 624170; also: % is scaled to controls: 0 for no effect and ±100 for the full control effect
#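 hKGA in 45 mM KH2PO4 pH 8.2, 0.02% Tween-20 with pin-transferred compounds; 1 mM L-glutamine (stock) plus glutamate oxidase/HRP/Amplex Red coupling added. Fluorescence read initially and after 30 min at RT.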
# Starred values were filed as active, the others as inactive; u = inconclusive; x = no result given; [ ] = another dose, or the depositor's remark. A selection: hits, their analogues and other compounds. The true share with any hit is near 2.4%. Calls follow the shape of the dose curve; as a rule, active = well fitted inhibition curve with a large enough effect; inconclusive = small, poorly fitted or top-dose-only effect, or another doubt; inactive = no such curve, though single readings can be large or run the other way. Potency is read from the fitted curve at half-maximal effect.
SMILES,POLH inh,Pol iota inh,KAT2A inh,Pol kappa inh,Pol beta inh,GLS inh
N#C/C(=C\c1ccc(Sc2ccc(Cl)cc2)o1)c1nc2ccccc2[nH]1,u,u,57.1%,-8.1%,15.8µM*,2.6%
COc1ccc(OC)c(-c2csc(NC(=O)COC(=O)c3ccc(NC(=O)CC#N)cc3)n2)c1,20µM*,28.2µM*,u,50.1µM*,x,-6.9%
CN(C)c1ccc(C=O)c(O)c1,x,50.1µM*,x,u,x,x
CC(C)(C)n1ncc2c(=O)n(Cc3ccc(Cl)c(OC(F)(F)F)c3)cnc21,x,1.4%,x,-12.0%,x,x
COC(=O)c1cc(OC)c(OC)cc1N,-9.8%,11.7%,0.2%,-11.5%,-20.9%,26.3%
CCCN(CCC)CCCNC(=O)c1cc2c(=O)n(C)c3ccccc3c2s1,-4.5%,0.4%,-6.1%,0.5%,0.5%,-8.2%
Cc1cn(C)c(CC(=O)N2CCN(c3ccc(F)cc3)CC2)c1C(=O)O,-15.8%,-9.5%,1.8%,1.9%[60.1 µM],0.6%,32.6%
Cc1c(N2C(=O)/C(=C/C3CC=CCC3)SC2=S)c(=O)n(-c2ccccc2)n1C (stereo unspecified),-1.8%,17.8µM*,-22.4%,-16.4%,-28.9%,-8.1%
O=C(CCS(=O)(=O)c1ccccc1)Nc1nc2cc3c(cc2s1)OCO3,u,70.8µM*,-6.4%,-17.5%,u,-4.2%
O=C(O)/C=C/C(=O)c1c(-c2ccccc2)[nH]c2ccccc12,u,2.51µM*,-19.8%,-2.0%,-17.2%,-1.3%
Cc1ccccc1C(=O)N1CCN(c2ccc(NC(=O)c3ccc([N+](=O)[O-])o3)cc2)CC1,-6.1%,33.7%,-2.4%,12.7%,0.4%,11.8%
COc1c(O)cc(O)cc1O,x,x,1.0%,25.1µM*,x,x
CCn1cnc2cc(NCc3ccc(OC)cc3)ccc21,-7.5%,-6.8%[58.9 µM],-9.9%,-9.0%,6.8%,-2.1%
COc1ccc(N(C(=O)c2ccc(C)cc2)S(=O)(=O)c2ccc(Cl)cc2)cc1,-18.4%,15.8%,-5.0%,1.5%,u,0.1%
O=C(COC(=O)c1ccc([N+](=O)[O-])o1)NCc1ccc(F)cc1,89.1µM*,u,-1.4%,-25.2%,x,13.9%
Cc1ccc(S(=O)(=O)N2CCN(c3nc(Nc4ccccc4O)nc4ccccc34)CC2)cc1,x,15.3%,x,14.4%,x,x
CCOc1ccc(NC(=O)CN(C)Cc2cc(=O)n3c(-c4ccccc4)csc3n2)cc1OCC,-3.2%,u,-2.0%,-11.0%,25.1µM*,17.7%
Cc1cccn2c(=O)cc(COc3cccc(NC(=O)c4ccccc4F)c3)nc12,-17.8%,-27.8%,-11.6%,-5.8%[60.1 µM],1.0%,8.8%
O=S1(=O)CCOCCCN1Cc1ccc(F)cc1,x,10.0%,x,-0.8%,x,x
C/C(=N\Nc1nc(-c2cc(C)ccc2C)cs1)c1cc2c(ccc3ccccc32)oc1=O,-17.8%,u,-19.4%,79.4µM*,u,20.4%
O=C(Nc1nc2nc(-c3ccccc3)cc(=O)n2[nH]1)c1ccccc1,-10.9%,7.4%,-5.0%,-0.4%,0.0%,8.1%
C/C(=N\NC(=S)Nc1ccccc1C)c1ccc(O)cc1,-9.6%,86.2%,-12.4%,-2.4%,26.2%,10µM*
Fc1cccc(-c2nnn3c2nc(NCCc2ccccc2)c2ccccc23)c1,-12.8%,28.1%,-6.7%,3.4%,15.3%,0.5%
Cc1c(C(=O)NNC(=O)c2csc(N3CCOCC3)n2)oc2ccc(Br)cc12,25.1µM*,x,x,x,x,5.2%
C=C1c2cccc(OC)c2O[C@H](C(=O)OCC)[C@@H]1CCC(C)C,x,x,-14.2%[88.6 µM],u,x,x
SMILES,POLH inh,Pol iota inh,KAT2A inh,Pol kappa inh,Pol beta inh,GLS inh
O=C(CSc1oc(-c2ccco2)nc1S(=O)(=O)c1ccc(Cl)cc1)c1ccc(Cl)cc1,-3.2%,u,-17.4%,50.1µM*,1.0%,-3.4%
C#C[C@]1(O)CC[C@H]2[C@H]3CCc4cc(O)ccc4[C@@H]3CC[C@@]21C,x,x,-24.5%,4.3%[60.1 µM],x,x
Cc1c(C)c2ccc(OC(C)C(=O)N[C@@H](Cc3c[nH]c4ccccc34)C(=O)O)c(C)c2oc1=O (stereo partly specified),-3.3%,-4.8%,-12.2%,-0.3%,30.3%,17.3%
Cc1ccc(Nc2nccc(N(C)c3ccc4c(C)n(C)nc4c3)n2)cc1S(N)(=O)=O,x,x,x,x,x,4.1%
Cc1[nH]n(-c2ccc(Br)cc2)c(=O)c1C=Nc1ccc(S(=O)(=O)Nc2nccs2)cc1,44.7µM*,u,-6.0%,-16.8%,u,-12.0%
CC(C)(C)n1ncc2c(=O)n(Cc3ccc(SC(=O)O)cc3Cl)cnc21,x,-4.5%,x,-10.0%,x,x
COc1ccc(C(=O)CC(=O)c2ccc(C(C)(C)C)cc2)cc1,-14.8%,0.0%,31.6µM*,u,x,u
CC(C)=CCCC1(C)C=Cc2c(O)c3c(c(CC=C(C)C)c2O1)OC12C(=CCCC1C(C)(C)O[C@@]2(C/C=C(\C)C(=O)O)C(=O)O)C3=O (stereo partly specified),x,x,35.5µM*,u,x,x
N[C@H](CSC(c1ccccc1)(c1ccccc1)c1ccccc1)C(=O)O,x,x,-20.4%,-14.8%[60.1 µM],x,x
Cc1nn(Cc2nc(-c3cccs3)no2)c(C)c1Br,-13.4%,-0.1%,-4.3%,-1.0%,35.5µM*,-0.9%
O=C(O)c1ccc(CSCc2ccccc2)o1,-1.5%,x,x,x,x,-0.6%
COc1ccc(CN2CCN(C(=O)c3ccco3)CC2)cc1OC,-9.9%,57.4%,2.1%,-10.1%,30.4%,11.6%
Cc1cc(O)c(C(C)C)cc1N=Cc1ccccc1O,-6.8%,20µM*,-4.9%,-11.8%,23.8%,24.7%
O=[N+]([O-])c1cc(-c2ccc(/C=N\n3cnnc3)o2)cc([N+](=O)[O-])c1,u,22.4µM*,1.1%,u,56.2µM*,3.9%
Cc1cc(C)cc(OCCCC(=O)O)c1,-1.3%,11.8%,-6.8%,-5.4%,-24.7%,5.4%
O=C(Nc1ccc2oc(-c3ccncc3)nc2c1)c1cccs1,u,5.9%,-18.5%,-26.6%,22.4µM*,2.3%
Cc1nc(NC(=O)CCl)sc1C(=O)N(C)C,8.7%,-7.7%,-3.2%,-1.4%,21.0%,3.0%
Cc1ccc(NC(=O)Cn2ncc(Cl)c(Cl)c2=O)cc1S(=O)(=O)N1CCCCC1,-10.8%,50.1µM*,-23.1%,u,x,-4.6%
